Reference: PubChem BioAssay AID504725 (Broad Institute, 2011)
Potency and affinity values are given separately. Active and inactive are the calls of the source. The rule behind the calls is not given here.

Molecular target: KSHV LANA C-terminal domain (residues 932-1162) binding to LBS DNA (UniProt O40947)
Assay: inhibitors of C-LANA binding to LBS DNA, dose response, biochemical, fluorescence polarization, cherry-picked samples (AID 504725)
Conditions: MBP-C-LANA / FAM-LBS DNA fluorescence polarization, percent change from plate compound-well median; series mostly up to 35 µM

outcome, inactive:
CC(/C=C1\SC(=S)N(CCCC(=O)Nc2ccc(C(=O)O)cc2)C1=O)=C\c1ccccc1, COC(=O)C1=COC(C)C2CN3CCc4c([nH]c5ccccc45)C3CC12 (stereo not drawn), Fc1ccc(-c2cc(C(F)(F)F)nc(-n3cc(Cl)cn3)n2)cc1, CCn1c(=O)c(C(=O)NCCN2CCCCC2)c(O)c2ccccc21, O=C(O)/C=C/C(=O)Nc1ccc(Cc2ccc(NC(=O)/C=C/C(=O)O)cc2)cc1, COc1cccc2[nH]c(C(=O)NC(C)c3ccccc3)cc12 (stereo not drawn), Cn1c2ccccc2c2cnn(CC(=O)Nc3cccc(F)c3)c(=O)c21, COc1cccc(OCCCn2cc(/C=C3/C(=N)N4C=C(C)SC4=NC3=O)c3ccccc32)c1, O=C(OCC(=O)N1N=C(c2ccc(Cl)cc2)CC1c1ccco1)c1cccnc1 (stereo not drawn), CC(C)Cc1nc(SCC(=O)Nc2nnc(CC(C)C)s2)n[nH]1, COc1cc(NC(=O)c2ccc(CNc3c(N4CCCC4)c(=O)c3=O)cc2)cc(OC)c1OC, Oc1ccc(-c2nc3ccccn3c2NCc2ccco2)cc1, CCCc1cc(=O)oc2cc(C)cc(OCC(=O)O)c12, Cc1cc(NS(=O)(=O)c2ccc(Nc3nc(-c4sc(N)nc4C)cs3)cc2)no1, NNC(=O)CC1=NNC(=O)C1, COc1ccc(-c2nc(C(=O)O)cs2)cc1OC, O=C(O)CCN1C(=O)/C(=C\c2ccc(-c3nc4ccccc4s3)o2)SC1=S, C=C1c2cccc(O)c2C(O)=C2C(=O)[C@]3(O)C(O)=C(C(N)=O)C(=O)[C@@H](N(C)C)[C@@H]3[C@@H](O)[C@H]12, O=C(NC1(O)C(=O)c2ccccc2C1=O)c1c(Cl)cccc1Cl, CC(C)Cn1c(N)c(C(=O)CSc2nnc(-c3ccco3)n2C)c(=O)n(C)c1=O, O=C(O)C1(c2ccccc2)CCN(S(=O)(=O)c2ccc(Cl)s2)CC1, O=c1[nH][nH]cc1C=Nc1ccc(Cl)cc1Cl, COc1ccc(NS(=O)(=O)c2cccc3ccccc23)cc1, COc1ccc(OCC(=O)N2CCN(c3cccc(C(F)(F)F)c3)CC2)cc1, Cc1ccc(NC(=O)CN(C)C(=O)c2nn(C)c(=O)c3ccccc23)cc1, CCNc1nc(NC(C)C)nc(NS(=O)(=O)c2ccc(N)cc2)n1, O=C(CN(Cc1ccccc1F)C(=O)c1csnn1)NCc1ccc2c(c1)OCO2, O=C(CSc1nc2ccccc2[nH]1)Nc1cccc(S(=O)(=O)N2CCOCC2)c1, CCN(CC)C(=O)C1c2ccccc2Oc2ccccc21, Cc1ccc(N2CC(C(=O)Nc3nnc(SCC(=O)Nc4nc(C)cs4)s3)CC2=O)cc1 (stereo not drawn), CC(C)c1ccc(CNc2ccc([N+](=O)[O-])cn2)cc1, Cc1noc(C)c1CSCC(=O)Nc1nc2c(F)cc(F)cc2s1, O=C1CN=C(Nc2ccccc2Cl)N1Cc1ccc2c(c1)OCO2, Cn1c(N)c(C(=O)COC(=O)c2ccc(Cl)c(S(=O)(=O)N3CCCC3)c2)c(=O)n(C)c1=O, CN1CCc2c(sc(NC(=O)c3ccc4ccccc4c3)c2C(N)=O)C1, O=C(CSc1cccc2cccnc12)N/N=C/c1ccc(O)cc1, CC(C)c1ccc(NC(=O)Cn2c(=O)oc3cccnc32)cc1, CCC(Sc1ncccc1C(=O)O)C(=O)N1CCCC1 (stereo not drawn)
